Bioassay records: PubChem BioAssay, National Center for Advancing Translational Sciences (NCATS)
The full list was thinned out, with hits kept by preference.
GRP78 ERSR act: ER stress response induction in glioma. U87-MG GRP78 promoter luciferase reporter, 16 h. Potency, µM, usual class: activators. actives 0.02% (n = 420,000). AID 602332; also: series mostly up to about 76 µM; nearly all actives have a fitted effect of over 35% in size
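ERSR induction read as luciferase luminescence (Bright-Glo, 10 min at room temperature) in stably transfected human U87-MG glioma cells exposed to compounds for 16 h, using GRP78 as sensor.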
12-LOX inh: blocks human arachidonate 12S-lipoxygenase; P18054; Potency, µM (highest dose often 108 µM), actives largely listed as inhibitors; actives 1.1% (n = 580,000); AID 1671190; purified 12hLO, xylenol orange hydroperoxide absorbance
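Purified human 12hLO at 150 nM in 25 mM Hepes, 0.01% Triton X-100, pH 7.0, preincubated 15 min at room temperature with compound. Reaction started with 40 uM arachidonic acid, 30 min at room temperature. Hydroperoxide measured by Fe-xylenol orange, 573/405 nm absorbance ratio.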
VDR inh: vitamin D3 receptor (human) inhibition; P11473; VDR-SRC2-3 peptide fluorescence polarization, 2 h; Potency, µM, most hits filed as inhibitors; actives 0.93% (n = 400,000); AID 504847
Target sequence (P11473 whole entry, looked up): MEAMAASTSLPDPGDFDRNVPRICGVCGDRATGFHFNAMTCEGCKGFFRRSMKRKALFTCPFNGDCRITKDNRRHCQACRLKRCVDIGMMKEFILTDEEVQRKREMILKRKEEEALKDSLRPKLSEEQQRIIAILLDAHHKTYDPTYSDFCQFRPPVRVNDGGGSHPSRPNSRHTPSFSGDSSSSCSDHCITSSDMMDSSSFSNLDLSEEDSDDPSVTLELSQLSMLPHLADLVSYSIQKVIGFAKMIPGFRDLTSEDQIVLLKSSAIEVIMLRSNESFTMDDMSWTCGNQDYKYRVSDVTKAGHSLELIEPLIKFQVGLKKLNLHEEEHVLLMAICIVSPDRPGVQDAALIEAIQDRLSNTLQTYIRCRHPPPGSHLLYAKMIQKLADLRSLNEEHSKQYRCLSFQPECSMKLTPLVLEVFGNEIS
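Fluorescence polarization assay of small-molecule disruption of VDR binding to coregulator peptide SRC2-3. Compounds and controls pin-transferred, then read after 2 h incubation at ambient room temperature.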
Sfp inh: blocks B. subtilis Sfp PPTase activity; Q9F4F7; Biochemical Sfp PPTase activity, qHTS; Potency, µM, usual class: inhibitors; actives 3.5% (n = 310,000); AID 1490;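 also: the enzyme is Sfp with the accession as filed and its product quenches rhodamine fluorescence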
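With Hepes-Na pH 7.6 buffer containing 10 mM MgCl2, Sfp (15 nM) modified BHQ-2-YbbR (12.5 uM) using rhodamine-CoA (5 uM). Two reads 30 minutes apart at 525/598 nm yielded each well's rate.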
G9a block: inhibitors of human histone lysine methyltransferase G9a; actives 8.8% (n = 350,000); Q96KQ7; Potency, µM (top dose mostly 102 µM), usual class: inhibitors; G9a H3K9 monomethylation, AlphaScreen, 2 h; also: nearly all actives have a fitted effect of over 75% in size
Target sequence (Q96KQ7 913-1193 limits assumed): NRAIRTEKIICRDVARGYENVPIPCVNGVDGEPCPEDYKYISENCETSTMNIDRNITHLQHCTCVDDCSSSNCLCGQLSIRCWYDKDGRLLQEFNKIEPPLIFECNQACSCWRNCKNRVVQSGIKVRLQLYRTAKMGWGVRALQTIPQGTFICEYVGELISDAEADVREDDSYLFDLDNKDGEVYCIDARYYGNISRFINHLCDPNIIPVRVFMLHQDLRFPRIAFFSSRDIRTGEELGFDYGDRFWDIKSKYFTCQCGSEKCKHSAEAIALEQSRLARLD
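Signal arises when biotinylated H3K9 peptide, once monomethylated, bridges streptavidin donor and antibody-captured acceptor beads. Enzyme at 20 nM was preincubated 15 min with test compounds; peptide 500 nM and SAM 20 uM then reacted for 2 h.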
Numbers stand for hits; n = inactive; u = inconclusive; x = not tested or not shown; [ ] = dose if it differs, or a comment. Calls follow the shape of the dose curve; as a rule, active = well fitted curve in the direction sought with a large enough effect; inconclusive = small, poorly fitted or top-dose-only effect, or another doubt; inactive = no such curve, though single readings can be large; an effect the other way counts as inactive or inconclusive.

SMILES	GRP78 ERSR act	12-LOX inh	VDR inh	Sfp inh	G9a block
Cc1ccc(/C=N/NS(=O)(=O)c2ccc(C)c([N+](=O)[O-])c2)s1	x	n	x	x	x
COc1ccc(N2CCN(C(=O)c3ccc(N(C)S(=O)(=O)c4ccc(OC)cc4)cc3)CC2)cc1	n	n	89µM	n	x
CN(Cc1cc(Cl)cc(Cl)c1O)Cc1c(O)ccc2ccccc12	n	u	n	x	x
O=S(=O)(NNc1nccc(C(F)(F)F)n1)c1cccc(Cl)c1Cl	n	n	n	35µM	8.9µM
OC[C@@H]1CNC[C@H]1C1CCN(Cc2ccc(Cl)c(F)c2)CC1	x	n	x	x	x
CCc1nc2c(OCC(=O)c3ccc(Cl)cc3Cl)cccn2c1N(C=O)Cc1ccccc1	n	14µM	x	x	x
CCN1CCc2c(sc(-n3cccc3)c2CNC(=O)NCc2ccc(C)cc2)C1	x	n	x	x	x
Cc1ccc(NCC(=O)Nc2cc(Cl)ccc2-n2cncn2)cc1F	x	n	x	x	x
CCOc1cccc2cc(C(=O)NCc3ccc(OC(F)F)c(OC)c3)c(=O)oc12	x	n	x	x	x
CSc1ncccc1-c1nc2ccccc2[nH]1	n	n	n	n	10µM
CC(C)(Oc1ccc(Cl)cc1)C(=O)Oc1ccc(-c2ccc(C#N)cc2)cc1	x	n	x	x	x
O=C(Nc1nc(-c2ccccn2)cs1)Nc1ccc(F)cc1F	n	u	u	11µM	2.8µM
Cc1ccc(C(=O)Nc2nc(-c3ccc([N+](=O)[O-])cc3)cs2)o1	n	n	n	n	n
COC(=O)c1ccc2c(=O)n(Cc3ccco3)c(SCC(=O)Nc3cc(C)on3)nc2c1	n	n	n	u	n
COc1ncccc1-c1nnn(-c2ccccc2Br)n1	n	28µM	n	x	x
CC(C)(C)N=Cc1cc(Br)ccc1O	x	56µM	x	x	x
COc1ccc(Cl)cc1NC(=S)N(Cc1ccc(C(=O)O)cc1)Cc1ccc(OC)c(OC)c1	n	n	n	40µM	28µM
FC(F)(F)c1ccccc1-c1cncnc1Nc1ccccc1	n	25µM	u	n	x
Cc1ccc(-c2csc(Nc3ccccc3Cl)n2)cc1	x	n	x	x	x
O=C(O)c1cccc(NC(=O)c2ccc(Cl)s2)c1	x	n	x	x	x
CN(C)c1ccc(CNC(=O)c2cc3ccccn3n2)cc1	n	n	n	x	16µM
c1ccc(COc2ccc(OCCN3CCCCC3)cc2)cc1	n	n	n	50µM	u
CCCn1nc(C(=O)N2CCN(c3ccccc3)CC2)c2ccccc2c1=O	x	n	x	x	x
CC1=CCC2C(C1)C2(C)C (stereo unspecified)	x	79µM	x	x	x
CCN(CC)CCCN1C(=O)C(O)=C(C(=O)c2ccc(C)o2)C1c1ccc(C)o1 (stereo unspecified)	n	n	n	n	20µM
SMILES	GRP78 ERSR act	12-LOX inh	VDR inh	Sfp inh	G9a block
CSCCC(NC(=O)CCNC(=O)c1ccccc1)c1nnc2ccccn12 (stereo unspecified)	x	n	x	x	x
COc1ccc2c(C)c(CC(=O)NCCCOC(C)C)c(=O)oc2c1OC	x	n	x	x	x
CCOC(=O)C1=C(CNc2ccc(C)c(Cl)c2)NC(=O)NC1c1ccc(Cl)cc1 (stereo unspecified)	x	8.9µM	x	x	x
O=C(OCC12CC3CC(CC(C3)C1)C2)c1ccc(NCc2cc(O)ccc2O)cc1	n	16µM	n	x	x
Cc1ccc(C(=O)CSc2cc(C)[nH]c(=O)n2)cc1	n	u	u	n	n[0.501 µM]
O=C(c1ccccc1SCc1cn2ccccc2n1)N1CCN(c2nccs2)CC1	x	n	x	x	x
CCOC(=O)CC(=O)CSc1nc2nc(C)cc(C)n2n1	n	n	n	56µM	u
CN1CCN(Cc2nc(C3(O)CCN(Cc4ccccc4F)CC3)cs2)CC1	x	n	x	x	x
COc1cc(/C=C/C(=O)Nc2ccc(OC)c(S(=O)(=O)N3CCOCC3)c2)ccc1OC(F)F	n	n	n	x	x
COc1ccccc1-c1nnc(SC/C(O)=C(\C#N)c2nc3ccccc3[nH]2)n1C1CCCCC1	n	n	n	n	31.6µM
CC(=O)c1c(COC(=O)c2ccncc2)nc2ccccc2[n+]1[O-]	n	n	n	n	1µM
Cn1c(=O)c2nc(SCC(=O)O)n(Cc3ccccc3)c2n(C)c1=O	x	n	x	x	x
CCn1c(SCC(=O)c2ccc[nH]2)nnc1-c1ccc(OC)cc1	x	n	x	x	x
O=C(Nc1ccccc1C1CC1)C1CC1	x	n	x	x	x
COc1cccc(-c2nn(-c3ccccc3)c(OC(C)=O)c2-c2ccc(NC(=O)C3CCCC3)cc2)c1	x	n	x	x	x
Cc1cc(C(=O)NP(=O)(N2CC(C)OC(C)C2)N2CC(C)OC(C)C2)c(C)n1C1CC1 (stereo unspecified)	n	n	n	n	45µM
O=C(NC(=S)Nc1cc([N+](=O)[O-])ccc1O)c1ccc2c(c1)OCO2	n	n	n	n	u
CCOC(=O)c1c(C)c(CCC(=O)NCCN2CCCC2)c(C)n1C	x	n	x	x	x
O=C(COc1ccc(F)cc1)Nc1ccc(-c2nnc3n2CCCC3)cc1	x	32µM	x	x	x
CCCNC(=O)C1CCN(c2nnc(-n3cccc3CNc3ccc(OCC)cc3)s2)CC1	x	n	x	x	x
Cc1oc(-c2ccccc2)nc1C(=O)Nc1ccc(S(=O)(=O)NC2CC2)cc1	x	n	x	x	x
O=S(=O)(/C=C/c1ccccc1)N1CCOCC1	n	n	n	n	89.1µM
Cc1ccc(C)c(S(=O)(=O)N2CCN(C(=O)c3ccc(-n4cncn4)c([N+](=O)[O-])c3)CC2)c1	n	n	n	x	n[0.501 µM]
CCCc1cc(C(=O)Nc2ccc(C#N)cc2)no1	n	n	n	n	u
O=C(NCC1CCCO1)c1cc(-c2ccco2)nc2ccccc12 (stereo unspecified)	n	u	n	n	45µM
SMILES	GRP78 ERSR act	12-LOX inh	VDR inh	Sfp inh	G9a block
CCCCC1=CC2=C(c3ccco3)C(=O)C(C)(OC(=O)c3ccc(OC)cc3)C(=O)C2=CN1Cc1ccc2c(c1)OCO2 (stereo unspecified)	n	x	u	u	u
CCCc1noc(C(C)Nc2ccc(N3CCCC3=O)c(Cl)c2)n1 (stereo unspecified)	x	n	x	x	x
Cc1ccc(S(=O)(=O)NC(C)C(=O)NC2CC2)cc1 (stereo unspecified)	n	n	n	n	79µM
COc1ccc(C)cc1N(C(=O)c1ccc(C#N)cc1)C1=NC(C)(C)CS1	n	n	n	n	28µM
Cc1ccc(S(=O)(=O)N2CCN(C)CC2)cc1[N+](=O)[O-]	n	n	n	n	n
CC(Sc1nc2ccccc2o1)C(=O)O (stereo unspecified)	n	n	n	n	50.1µM
O=C(O)c1ccccc1NS(=O)(=O)c1cccc(-n2sc3ccccc3c2=O)c1	n	0.224µM	10µM	2µM	1.26µM
CC(C)(C)OC(=O)NCCc1nnc(SCc2cccc(Cl)c2)o1	n	n	n	n	x
Oc1ccc(/C=N/n2c(COc3ccccc3)n[nH]c2=S)c(O)c1	n	45µM	n	56µM	1.8µM
